This passage reports outcome and Potency results from PubChem BioAssay (NCATS).

In assay [1] the test system is HACAT. Description: qHTS assay to identify novel small-molecules to repurpose for Merkel cell carcinoma treatment (AID 1296009). Also: nearly all actives have a fitted effect of over 60% in size. The note with it: MCC and control cell lines, CellTiter-Glo viability, 72 h; at 44.8 µM (top of the series) unless noted. The method, boiled down:
(§1)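 Cells exposed to NPC (8-point) and MIPE (11-point) compound dilutions for 72 hr at 37 degree celsius; viability read by CellTiter-Glo luminescence, normalized to no-cell and DMSO in-plate controls.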
In general terms: qHTS replaces the single test concentration by a dilution series.

The test system of assay [2] is NIH3T3. The description is as above. The conditions noted are these: MCC and control cell lines, CellTiter-Glo viability, 72 h; at 44.8 µM (top of the series) unless noted. The method, boiled down:
as §1
A general note: Cellular ATP, detected with luciferase, serves as a proxy for viable cell number.

The subject of assay [3] is C33A. Put plainly: Primary qHTS to identify gynecologic anti-cancer compounds using libraries of approved drugs and bioactive compounds (AID 1345084). Also: nearly all actives have a fitted effect of over 55% in size. Also: potency is read from the fitted curve at half-maximal effect. The note with it: Gynecologic cancer cell panel viability, ATPlite luminescence, 48 h; series mostly up to 57.5 µM. The method, boiled down: (§2)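 ATP-based viability (ATPlite), 1,000 cells/well, 16 h pre-incubation, 48 h compound at 37 C, 5% CO2, 15 min RT before read.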

Assay [4] concerns CAOV3. The assay is described as above. The conditions noted are these: Gynecologic cancer cell panel viability, ATPlite luminescence, 48 h; series mostly up to 57.5 µM. The procedure, abridged:
as §2

Assay [5] concerns CASKI. Described as above. The note with it: Gynecologic cancer cell panel viability, ATPlite luminescence, 48 h; series mostly up to 57.5 µM. The method, boiled down: as §2
In assay [6] the test system is Es-2. The description is as above. The note with it: Gynecologic cancer cell panel viability, ATPlite luminescence, 48 h; series mostly up to 57.5 µM. The procedure, abridged:
as §2

For assay [7], the system named is HeLa. Described as above. The note with it: Gynecologic cancer cell panel viability, ATPlite luminescence, 48 h; series mostly up to 57.5 µM. The procedure, abridged:
as §2

Assay [8] concerns Hek293T. The assay is described as above. The conditions noted are these: Gynecologic cancer cell panel viability, ATPlite luminescence, 48 h, control line for the selectivity index; series mostly up to 57.5 µM. The procedure, abridged: as §2
Assay [9] deals with JEG-3. Described as above. The note with it: Gynecologic cancer cell panel viability, ATPlite luminescence, 48 h; series mostly up to 57.5 µM. The procedure, abridged:
as §2

The subject of assay [10] is OV90. The assay is described as above. The conditions noted are these: Gynecologic cancer cell panel viability, ATPlite luminescence, 48 h; series mostly up to 57.5 µM. The procedure, abridged: as §2
In assay [11] the test system is PA-1. The assay is described as above. The note with it: Gynecologic cancer cell panel viability, ATPlite luminescence, 48 h; series mostly up to 57.5 µM. The procedure, abridged:
as §2

Assay [12] concerns SKOV3. The assay is described as above. The note with it: Gynecologic cancer cell panel viability, ATPlite luminescence, 48 h; series mostly up to 57.5 µM. The procedure, abridged: as §2
The subject of assay [13] is Tov112D. Described as above. The note with it: Gynecologic cancer cell panel viability, ATPlite luminescence, 48 h; series mostly up to 57.5 µM. The procedure, abridged:
as §2

Assay [14] has as its system Tov-21-G. Described as above. The note with it: Gynecologic cancer cell panel viability, ATPlite luminescence, 48 h; series mostly up to 57.5 µM. The method, boiled down:
as §2

Results filed as inconclusive are left out. Values without a mark were called inactive. Activity calls are given as the source filed them. Calls follow the shape of the dose curve; as a rule, active = well fitted curve in the direction sought with a large enough effect; inconclusive = small, poorly fitted or top-dose-only effect, or another doubt; inactive = no such curve, though single readings can be large; an effect the other way counts as inactive or inconclusive.

On to `CNC(C)C(=O)NC(C(=O)N1CCCC1C(=O)Nc1cccc2ncccc12)C(C)C` (centres undefined), for which the compound was classed as inactive in [1], in assay [2] and in assay [5]. Also, the Potency result in assay [3], in [6], in assay [7], in [8], in [9] and in assay [10] was “inactive” throughout. Further, the Potency result in [11] and in [13] was “inactive” in each case. For the same compound, the Potency is 10 µM (active) in [4] and 7.94 µM (active) in assay [12].

For the compound `COC(=O)C1=CO[C@@H](O[C@@H]2O[C@H](CO)[C@@H](O)[C@H](O)[C@H]2O)[C@@H]2C(C)CC(=O)[C@]12O` (some centres undefined), the outcome in [1] and in assay [2] was “inactive [at 17.4 µM]” in each case. Also, the Potency result in [3], in [4], in assay [6], in assay [7], in assay [8] and in [9] was “inactive” in each case. The Potency result in [10], in [11], in assay [14] and in assay [13] was “inactive” throughout. Also, the result in [5] was inactive.

`C=C1C(O)CCC2(C)CC3(OC)OC(=O)C(C)=C3CC12` (centres undefined): the result in assay [1], in assay [2] and in assay [5] was inactive. Also, the Potency result in assay [3], in assay [4], in assay [6], in assay [7], in assay [8] and in [9] was “inactive” each time. For the same compound, the Potency entry in [10], in assay [11], in [14] and in [13] was “inactive” throughout.

With `CC1=C[C@@H]2[C@H]3[C@@H]4O[C@@](C)(CC[C@H]4O)[C@H]3CC(=O)[C@]23C(=O)N[C@@H](CC(C)C)[C@@H]3[C@@H]1C`, the outcome in assay [1], in assay [2] and in [5] was inactive. Further, the Potency result in assay [3], in assay [4], in assay [6], in assay [7], in assay [8] and in assay [9] was “inactive” throughout. The Potency result in [10], in [11], in assay [14] and in assay [13] was “inactive” in each case.

Turning to `CC1=CC(=O)CC(C)(C)[C@@]1(O)/C=C/C(C)O[C@@H]1O[C@H](CO)[C@@H](O)[C@H](O)[C@H]1O` (some centres undefined), the outcome in assay [1] and in [2] was “inactive [at 17.4 µM]” each time. Besides, the Potency entry in [3], in assay [4], in assay [6], in assay [7], in [8] and in [9] was “inactive” each time. The Potency result in [10], in [11], in assay [14] and in assay [13] was “inactive” in each case. In addition, the compound was called inactive in assay [5].

For the compound `CCCCOc1nc(N)c2c(n1)N(Cc1cccc(CN3CCCC3)c1)CC(=O)N2`, the outcome in [1], in assay [2] and in [5] was inactive. In addition, the Potency result in assay [3], in assay [4], in [6], in assay [7], in [8] and in [9] was “inactive” throughout. The Potency entry in [10], in assay [11], in [14] and in assay [13] was “inactive” each time.

Turning to `C=C1C2(C)CC3C4(C)C=CC(=O)OC(C)(C)C4CCC3(C)C1(C(=O)OC)C(=O)C(C)(O)C2=O` (centres undefined), the outcome in assay [1] and in assay [2] was “inactive [at 17.4 µM]” throughout. Also, the Potency entry in [3], in assay [4], in [6], in assay [7], in assay [8] and in assay [9] was “inactive” each time. Moreover, the Potency entry in assay [10], in assay [11], in assay [14] and in assay [13] was “inactive” in each case. The result in [5] was inactive.

On to `Cc1c(Cc2ccc3ccccc3n2)c2cc(F)ccc2n1CC(=O)O`, for which the compound was called inactive in assay [1], in assay [2] and in [5]. Further, the Potency result in assay [3], in assay [4], in assay [6], in [7], in assay [8] and in [9] was “inactive” each time. For the same compound, the Potency entry in assay [10], in [11], in [14] and in assay [13] was “inactive” each time.

For the compound `C[C@]1(O)CC[C@@H]2C(C(=O)O)=CO[C@@H](O[C@@H]3O[C@H](COC(=O)/C=C/c4ccc(O)c(O)c4)[C@@H](O)[C@H](O)[C@H]3O)[C@@H]21`, the outcome in assay [1] and in assay [2] was “inactive [at 17.4 µM]” each time. For the same compound, the Potency result in assay [3], in assay [4], in assay [6], in [7], in [8] and in [9] was “inactive” throughout. The Potency entry in assay [10], in assay [11], in [14] and in assay [13] was “inactive” in each case. Further, in assay [5], the outcome was inactive.

As for `O=C(O)Cn1nnc(-c2ccc(CN(CCCCOc3ccc(CN4CCCC4)cc3)CCc3ccccc3)cc2)n1`, the compound was called inactive in [1], in [2] and in assay [5]. Moreover, the Potency entry in assay [3], in [4], in [6], in assay [7], in assay [8] and in [9] was “inactive” each time. For the same compound, the Potency result in assay [10], in assay [11], in [14] and in assay [13] was “inactive” throughout.

For `COC1OC(=O)C2=C1C1(C)CCCC(C)(C)C1CC2O` (centres undefined), the outcome in assay [1], in [2] and in [5] was inactive. In addition, the Potency entry in assay [3], in [4], in assay [6], in [7], in [8] and in assay [9] was “inactive” in each case. In addition, the Potency result in assay [10], in assay [11], in assay [14] and in assay [13] was “inactive” each time.

`COc1cccc(OC)c1-c1cc(C(=O)N[C@@H](CC(C)C)C(=O)O)nn1-c1ccnc2cc(Cl)ccc12`: the call in assay [1], in [2] and in [5] was inactive. For the same compound, the Potency result in assay [3], in assay [4], in assay [6], in assay [7], in [8] and in assay [9] was “inactive” throughout. Further, the Potency result in [10], in [11], in [14] and in assay [13] was “inactive” in each case.

Turning to `C=CCc1ccc(O[C@@H]2O[C@H](CO)[C@@H](O)[C@H](O)[C@H]2O)c(O[C@@H]2O[C@H](CO)[C@@H](O)[C@H](O)[C@H]2O)c1`, the outcome in assay [1] and in [2] was “inactive [at 17.4 µM]” throughout. For the same compound, the Potency result in assay [3], in [4], in [6], in assay [7], in [8] and in [9] was “inactive” each time. Moreover, the Potency result in assay [10], in assay [11], in assay [14] and in assay [13] was “inactive” throughout. In addition, the outcome in [5] was inactive.
